This excerpt belongs to a sample that is enriched for hits.
HTT ATP protect = protects HTT-Q103 PC12 cells, measured by ATP. Potency, µM (top dose mostly 56.4 µM), without a hit: cytoprotection (ATP increase), usual class: activators. PC12 HTT-Q103 induced, cytoprotection, ATP luminescence, 40 h. 0.14% of 230,000 active; also: % of control where 0% means no effect; nearly all actives have a fitted effect of over 45% in size
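Cells were plated at 1500 per well in phenol red-free DMEM with 5% equine and 5% calf serum. Tebufenozide (100 nM final) and compounds were added, then ATPlite reagent, and luminescence was read.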
HttQ103 aggreg = inhibitors of mutant huntingtin aggregate formation in PC12 cells. 1.1% of 220,000 active. PC12 HttQ103-GFP aggregates, Acumen cytometry, 40 h. Potency, µM (titrated, usually from 46.1 µM), for inactives: at the top dose activity change, negative = inhibition, usual class: inhibitors. AID 1688; also: % is scaled to controls: 0 for no effect and ±100 for the full control effect; nearly all actives have a fitted effect of over 60% in size
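Inducible Q103 Huntingtin exon 1–GFP PC12 line, 1500 cells/well in phenol red free DMEM with 5% equine and 5% calf serum. Tebufenozide 100 nM induced expression; compounds titrated; aggregates quantified by cytometry.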
PINK1 expr mod = modulators of PINK1 expression. 0.2% of 410,000 active. PINK1 immunofluorescence, high-content cytometry, 24 h. Potency, µM (series often up to 76.6 µM), without a hit: top-dose activation (PINK1 increase), usual class: activators; active = well fitted activation curve with a large enough effect; inconclusive = small, poorly fitted or top-dose-only effect; cell line not stated here; also: % of control where 0% means no effect; nearly all actives have a fitted effect of over 65% in size
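Readout is PINK1 immunofluorescence, quantified alongside mitochondrial, cell and nuclear markers by laser-scanning microplate cytometry. Cells from a stable line were exposed to compound titrations (5 concentrations) for 24 hours, with CCCP controls.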
Epigenetic reg = regulators of epigenetic silencing causing reporter derepression in mouse cells; murine LDR cells, GFP reporter derepression, 30 h; Potency, µM (series often up to 53.9 µM), without a hit: top-dose GFP activation, most hits filed as activators; 0.2% of 280,000 active; AID 1865; also: % of control where 0% means no effect; nearly all actives have a fitted effect of over 60% in size
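Reporter derepression read as number of fluorescent GFP-positive objects, 20-120 um in size, counted by laser-scanning cytometer. Mouse LDR line with an epigenetically silenced CMV-GFP locus; compound incubation 30 h, 37 C.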
* = called active by the depositor; ? = inconclusive; nt = not tested or not shown; [ ] = dose if it differs, or a comment. Unless noted, calls follow the shape of the dose curve; as a rule, active = well fitted curve in the direction sought with a large enough effect; inconclusive = small, poorly fitted or top-dose-only effect, or another doubt; inactive = no such curve, though single readings can be large; an effect the other way counts as inactive or inconclusive. Potency is read from the fitted curve at half-maximal effect.

SMILES	HTT ATP protect	HttQ103 aggreg	PINK1 expr mod	Epigenetic reg
COC(=O)C1=C(c2cccc(C#N)c2)C[C@@H]2CC[C@H]1N2C(=O)NCCOc1ccccc1	nt	nt	2%	nt
COC(=O)C[C@](O)(CCCC(C)(C)O)C(=O)O[C@@H]1C(OC)=C[C@]23CCCN2CCc2cc4c(cc2[C@H]13)OCO4	-82%	0.16µM*	nt	-3%
C[C@@H]1CCC/C=C\[C@H]2C[C@H](O)C[C@@H]2[C@H](O)/C=C\C(=O)O1	-62%	nt	nt	nt
Cc1cc(OCC(=O)O)c2c3c(c(=O)oc2c1)CCCC3	-2%	-2%	0%	1%
[O-]c1ccccc1-[n+]1c(-c2ccccc2)cc(-c2ccccc2)cc1-c1ccccc1	nt	nt	16µM*	nt
C[C@H]1CCCC=CC2C[C@H](O)C[C@@H]2[C@H](O)/C=C\C(=O)O1 (stereo not given in full)	-65%	nt	nt	11%
Cn1nc(-c2ccccc2)nc2c(=O)n(C)c(=O)nc1-2	nt	nt	0%	nt
C=C1C(=O)O[C@H]2[C@H]1[C@H](OC(=O)CC(=O)O[C@@H]1C[C@@H](C)[C@@H]3C=CC(=O)[C@@]3(C)[C@H]3OC(=O)C(=C)[C@H]13)C[C@@H](C)[C@H]1C=CC(=O)[C@]12C	4.5µM*	21%[9.22 µM]	28%	-1%
Cc1nn(-c2ccccc2)c2c1C(c1ccc(F)cc1F)C(C#N)=C(N)O2 (stereo not given)	0%	5%	11µM*	1%
CN1/C(=C\C=C\C2=[N+](C)c3ccc4ccccc4c3C2(C)C)C(C)(C)c2ccccc21	-114%	2.8µM*	nt	0%
O=C(C1CC(c2ccc(Cl)c(Cl)c2)=NO1)N1CCC2(CC1)OCCO2 (stereo not given)	-3%[10 µM]	?	3%[38.3 µM]	-1%
CC1(C)C[C@H]2C=C(C=O)[C@]3(C=O)C[C@]3(C)[C@H]2C1	nt	8.9µM*	-1%	0%
CC1CCC/C=C/C2CC(O)CC2C(O)/C=C/C(=O)O1 (stereo not given)	-80%	1µM*	-2%	4%
Nc1c(C(=O)NCC2CCCO2)c2nc3ccccc3nc2n1Cc1ccco1 (stereo not given)	-22%[10 µM]	-18%[9.22 µM]	-2%	25µM*
CCCCn1c(O)c(/C=N/N2CCOCC2)c(=O)[nH]c1=S	21%[10 µM]	10%[9.22 µM]	-1%	0%
CC(C)c1ccc(C(c2c(O)c3ccccc3oc2=O)c2c(O)c3ccccc3oc2=O)cc1	-5%[10 µM]	nt	?	nt
Cc1ccccc1-[n+]1c(-c2ccccc2)cc(-c2ccccc2)cc1-c1ccccc1	nt	nt	10µM*	nt
Cc1cc(OC(=O)c2ccco2)c2c3c(c(=O)oc2c1)CCCC3	-82%	13µM*	-4%	0%
CC1(C)C(=O)C=C[C@@]2(C)C1CC(O)[C@]1(C)C2CC[C@@]2(C)C(c3ccoc3)OC(=O)C3O[C@]312 (stereo not given in full)	0.79µM*	nt	nt	-1%
CCOC(=O)c1ccc(NC(=O)c2c(O)[nH]c(=O)[nH]c2=O)cc1	1%	3.5µM*	4%	2%
Cc1ccccc1OP(=O)(Oc1ccccc1C)N1CCOCC1	nt	nt	0%	nt
CCc1ccc(CN2CCN(Cc3cc(Br)ccc3O)CC2)cc1	-36%	-28%	40µM*	0%
CN(C(=O)Oc1ccc(Cl)c2cccnc12)c1ccccc1	nt	-4%	1%	1%
C[n+]1c2cc(N)ccc2cc2ccc(N)cc21	-76%	10µM*	1%	0.79µM*
CC(=O)N[C@@H]1CCSC1=O	3%[40.3 µM]	nt	nt	0%[16.9 µM]
SMILES	HTT ATP protect	HttQ103 aggreg	PINK1 expr mod	Epigenetic reg
Cc1cc(C)cc(NC(=O)Cn2c(=O)oc3cc(S(=O)(=O)N4CC(C)CC(C)C4)ccc32)c1 (stereo not given)	-70%	?	4%	0%
O=C1NC(=O)N(c2ccc3c(c2)OCO3)C(=O)/C1=C/c1cccs1	-41%	?	11%	22µM*
NP(N)(=O)NC(=O)c1ccc(F)cc1	-21%	19%	nt	2%
Cc1ccc(C[n+]2c(-c3ccc(C)cc3)cc(-c3ccc(C)cc3)cc2-c2ccc(C)cc2)cc1	nt	nt	-1%	nt
CCCCn1c(O)c(C(CC)=NCc2ccc3c(c2)OCO3)c(=O)[nH]c1=O	-18%	25µM*	-1%	-1%
O=C(COc1ccc2ccccc2c1)N1CCN(Cc2c[nH]c3ccccc23)CC1	-59%[10 µM]	10µM*	0%	-1%
CN1CC[C@@]2(C)c3cc(O)ccc3N(C)[C@@H]12	-1%[1.9 µM]	nt	6%	0%
CCN(CC)c1ccc(/C=N/c2sc3c(c2C#N)C2CCN3CC2)c(O)c1	18%[10 µM]	-13%	14%	2.8µM*
Nc1ccc(Br)cc1C(=O)c1ccccc1	-24%	-3%	3%	0%
CCCCCCCSc1cc(OC)c(CCN(C)C)cc1OC	-117%	10µM*	-6%	1%
C[n+]1c(-c2ccccc2)cc(CCCCc2cc(-c3ccccc3)[n+](C)c(-c3ccccc3)c2)cc1-c1ccccc1	17%[10 µM]	22µM*	32µM*	1%
O=C1CC(=O)N(c2ccccc2)C(=O)N1c1ccccc1	nt	nt	3%	nt
CC(C)OCCCNC(=O)c1c(N)n(Cc2cccs2)c2nc3ccccc3nc12	-28%	28µM*	-3%	13%
O=C1C=C2C=CC3C[C@@]2(O1)C1CCCCN31 (stereo not given in full)	1.6µM*	nt	nt	3%
c1ccc(-c2ccccc2)cc1	28%	nt	nt	nt
Brc1ccc(-[n+]2c(-c3ccccc3)cc(-c3ccccc3)cc2-c2ccccc2)cc1	nt	nt	25µM*	nt
Cn1c(=O)c2c(nc(-c3ccc(N(CCCl)CCCl)cc3)n2C)n(C)c1=O	nt	nt	0%	nt
CCC(C(=O)O)C1CCC(C)C(C(C)C(O)C(C)C(=O)C(CC)C2OC3(C=CC(O)[C@@]4(CC[C@](C)(C5CC[C@@](O)(CC)C(C)O5)O4)O3)C(C)CC2C)O1 (stereo not given in full)	-308%	1.4µM*	nt	1%
Cc1cccc(N2C(=O)NC(=O)/C(=C/c3ccc([N+](=O)[O-])o3)C2=O)c1	-1%[10 µM]	?	2%	0%
C=C1C(=O)OC2CC(C)C3C=CC(=O)C3(C)C(O)C12 (stereo not given)	nt	nt	-5%	nt
Oc1cc2c(cc1O)[C@H]1c3ccccc3CNC1CC2 (stereo not given in full)	nt	nt	nt	17%
CN1CC=C2C(C#N)=C(N)C(C#N)(C#N)C(c3ccncc3)C2C1 (stereo not given)	6%[10 µM]	1%	25µM*	-2%
O=c1cccc2n1CC1CNC[C@H]2C1	-21%	nt	1%	0%
CN1CCN(c2c(N)c(=O)oc3ccccc23)CC1	-1%[10 µM]	0%	nt	-3%
O=C1C=C2C=C[C@H]3C[C@@]2(O1)[C@H]1CCCCN31	6.3µM*	nt	nt	-1%[16.9 µM]
COc1ccc(-c2cc(-c3ccccc3)[n+](C)c(-c3ccccc3)c2)cc1	-54%[10 µM]	7.1µM*	?	0%
CCN(CC)CCCN=C(C)c1c(O)n(-c2ccc(C)cc2)c(=O)[nH]c1=O	0%[0.074 µM]	-3%	?	-3%
CC1CCN(S(=O)(=O)c2ccc(NN=C(C#N)C#N)cc2)CC1	14%	16µM*	nt	-1%
OCc1cnc[nH]1	2%[1.9 µM]	-8%	1%	1%
Oc1cccc2cccnc12	?	9%	0%	4µM*

Assay outcomes from PubChem.
